Percent Effect data for 40 molecules are collected here from ChEMBL document CHEMBL3988442, “University of Dundee, Small-Polar-MMV Screening Library” (2021).

For this assay, the target named is Shiga toxin 2 (Escherichia coli O157:H7) (UniProt P09385+P09386). The assay can be described thus: E. coli 0.157:H7 Shiga Toxin SOP - stx2 screening assay. The arrangement: scale not given: direction of the effect not stated beside the values. As to conditions: 30 µM. It counts as functional.
Consider `Cc1cn2nc(N3CCCC3CC(C)(C)C)sc2n1` (stereo not given), for which the Percent Effect turned out to be 22.9%.

Regarding `O=C(NCCC1CCCO1)c1ccccc1N1CCOCC1` (stereo not given), the Percent Effect is -3.88%.

With `Cc1ccc(C)c(C(NC(=O)C2CC2)c2cccnc2)c1` (stereo not given), the Percent Effect is -13.4%.

As for `CC(C)NS(=O)(=O)c1cc(C(=O)O)cc(-c2ccccc2CN(C)C)c1`, the Percent Effect was -13.2%.

Regarding `Cc1nn(CC(=O)N2CCN(c3ccncc3)CC2)c(C)c1Cl`, the Percent Effect was -36.1%.

As for `O=C1CC2(CCN(c3nncs3)C2)CN1c1ccccc1` (stereo not given), the Percent Effect is -24.1%.

`CCOCC(=O)N1C[C@@H]2COC[C@H](c3nc(C)no3)[C@@H]2C1`: the Percent Effect was -13.8%.

As for `Cc1ccc(CC(=O)N2Cc3nccn3CC(Cn3cccn3)C2)cc1` (stereo not given), the Percent Effect is -2.6%.

For the molecule `Cc1cc2c(=O)n3c(nc2s1)CCN(C(=O)c1cnn(C)c1C)CC3`, the Percent Effect turned out to be 5.44%.

In the case of `O=C(Cc1cccnc1)N1CCC(OCc2ccccc2)CC1`, the Percent Effect was found to be 7.67%.

Consider `CC(NC(=O)N(C)Cc1ccc(Cl)s1)c1ccccn1` (stereo not given), for which the Percent Effect is -6.3%.

In the case of `Cc1cnn(C2CCCN(C(=O)CCCNc3ncccn3)C2)c1` (stereo not given), the Percent Effect is 20.6%.

Regarding `Cc1ccc(CNC(=O)NCCCn2nc3ccccn3c2=O)s1`, the Percent Effect was 0.512%.

Consider `Cc1nn(C)c(N2CCOCC2)c1CNC(c1cccs1)C(C)C` (stereo not given), for which the Percent Effect stood at 25.3%.

Take `CC(=O)NCC1CCN(C(=O)c2csc(-c3ccc(C)cc3C)n2)CC1`: the Percent Effect is 14%.

In the case of `CC(C)CC1SCC(=O)Nc2c1cnn2-c1ccc(F)cc1` (stereo not given), the Percent Effect is 0.343%.

As to `Cc1ccc(C(=O)N2Cc3c(CN4CCCCC4)nn(C)c3C2)cc1C`, the Percent Effect is -4.53%.

Turning to `Cc1noc(C2CCN(C(=O)c3c(C)noc3C)CC2)n1`, the Percent Effect is -6.04%.

In the case of `O=C(NCC(Cc1cccc(F)c1)N1CCCC1=O)c1cnccn1` (stereo not given), the Percent Effect was -15.9%.

As for `COc1cc(C(=O)N2CCCS2(=O)=O)cc(Cl)c1OC`, the Percent Effect is -4.54%.

As to `O=C(NCCn1nc2ccccn2c1=O)c1cccc2[nH]ncc12`, the Percent Effect was -25.7%.

Regarding `CCCSCC(=O)NS(=O)(=O)c1ccc2c(c1)OCCO2`, the Percent Effect was determined as 19.7%.

As for `CCN(CC)C(CNC(=O)c1ccc(S(C)(=O)=O)cc1)c1ccco1` (stereo not given), the Percent Effect is -4.44%.

Turning to `CC(NC(=O)NCCN1CCCCCC1=O)c1nncn1C` (stereo not given), the Percent Effect is -18.6%.

For the molecule `CC(=O)N1CCN(C(=O)C(C)n2cncn2)CC1` (stereo not given), the Percent Effect was 1.67%.

On to `CCS(=O)(=O)N1CCC2(CC(=O)N(c3cccc(C)c3)C2)C1` (stereo not given), for which the Percent Effect was -11.5%.

Take `Cc1cnn(CC2CCCN2C(=O)c2cc3ccccc3[nH]c2=O)c1` (stereo not given): the Percent Effect worked out at 22.9%.

`COc1ccccc1C(O)CNCc1c(C(C)C)nn(C)c1N(C)C` (stereo not given): the Percent Effect turned out to be 9.26%.

`O=C(Nc1cccc(CNCc2cccs2)c1)C1CCCC1`: the Percent Effect came to 13%.

Take `COCC1c2c(cnn2CC2CC2)CCN1Cc1cccs1` (stereo not given): the Percent Effect was determined as 0.46%.

As to `c1cnc(N2CCOC3(CCN(CC4CCCCC4)CC3)C2)nc1`, the Percent Effect was -3.02%.

Regarding `Cc1ccc(CCNC(=O)N2CCCC(Cc3nccn3C)C2)cn1` (stereo not given), the Percent Effect was -13.3%.

With `Cc1nnc(CCNC2CCN(c3ncnc4c(C)csc34)CC2)s1`, the Percent Effect was -65.7%.

`CCCN(C(=O)c1ccccn1)c1nc2c(s1)CCc1c-2cnn1C`: the Percent Effect was -72.4%.

Regarding `Cc1nc(C2CCCN2Cc2nc(C)c(C)o2)no1` (stereo not given), the Percent Effect was 7.48%.

Turning to `Cc1nn(C)c(N2CCOCC2)c1CNC1CCc2cc(F)ccc21` (stereo not given), the Percent Effect was -5.02%.

As for `CC(C)C(=O)NCc1cccc(N2CCCCC2=O)c1`, the Percent Effect was found to be 6.13%.

Regarding `Cc1cnn(CC(C)NCc2ccc(S(C)(=O)=O)cc2)c1` (stereo not given), the Percent Effect was -66.9%.

As to `O=C(c1ccc[nH]1)N1CCCC2(CCN(c3ccsc3)C2=O)C1` (stereo not given), the Percent Effect was determined as 3.06%.

As for `Cc1cnn(C2CCCN(C(=O)c3ccc(N(C)C)nn3)C2)c1` (stereo not given), the Percent Effect was -0.265%.
